Measurements reported in PubChem BioAssay (NCI).
The panel holds about 79,000 compounds, 15% with a hit somewhere; the sample as a whole holds those more often. Cut-off read from the data, not from the text of the source: active = growth inhibition above about 70%; inactive = the rest.

Experiments:
[1] = NCI Yeast Anticancer Drug Screen. Data for the rad50 strain (AID 155);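 note: 0% = growth of vehicle-only cultures of the same strain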; conditions: S. cerevisiae rad50 strain growth inhibition; at 50.0 µM; stronger effect = higher value
Procedure, shortened: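 Yeast carrying a defined DNA repair defect were exposed to test compounds, and growth was compared with vehicle-treated controls to give percent inhibition.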

[2] = NCI Yeast Anticancer Drug Screen. Data for the mec2-1 strain (AID 157); conditions: S. cerevisiae mec2-1 strain, at 50.0 µM, stronger effect = higher value
Procedure, shortened: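 Readout is yeast growth inhibition, normalised to vehicle-treated controls, in the mec2-1 strain exposed to compound.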

[3] = NCI Yeast Anticancer Drug Screen. Data for the sgs1 mgt1 strain (AID 161);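 note: 0% = growth of cultures given vehicle only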; conditions: S. cerevisiae sgs1 mgt1 strain, at 50.0 µM, stronger effect = higher value
Procedure, shortened: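 Growth of a repair-deficient yeast mutant was monitored after compound treatment and expressed as inhibition relative to vehicle-treated cultures.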

[4] = NCI Yeast Anticancer Drug Screen. Data for the cln2 rad14 strain (AID 165);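 note: 0% = growth equal to vehicle treated cultures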; conditions: S. cerevisiae cln2 rad14 strain, at 50.0 µM, stronger effect = higher value
Procedure, shortened: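 Relative to vehicle controls, growth inhibition of compound-treated cln2 rad14 yeast was recorded.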

[5] = NCI Yeast Anticancer Drug Screen. Data for the bub3 strain (AID 167); conditions: S. cerevisiae bub3 mutant strain, at 50.0 µM, stronger effect = higher value
Procedure, shortened: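 Compounds were applied to a genetically altered yeast strain carrying a cell-cycle control defect. Growth inhibition was scored against vehicle-treated controls.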

[6] = NCI Yeast Anticancer Drug Screen. Data for the mlh1 rad18 strain (AID 175); conditions: S. cerevisiae mlh1 rad18 strain growth inhibition; at 50.0 µM; stronger effect = higher value
Procedure, shortened: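 Test agents were incubated with a yeast strain of defined genotype (DNA damage repair defect). Inhibition of growth was derived by comparison with vehicle-exposed cultures.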

Measured: growth inhibition

CC(=O)/C(=C/N1CCNC1=S)C(=O)Nc1ccc([N+](=O)[O-])cc1
inactive: [1] -0.1% | [2] -4.5% | [3] -28.1% | [4] -33% | [5] -12.9% | [6] 5.6%

COc1ccccc1C1c2cc3c(cc2OC(O)(CO)C1C(=O)O)OCO3 (stereo not drawn) (tested in a mixture with another compound)
inactive: [1] -18.4% | [2] -22.7% | [3] -15.3% | [4] -14% | [5] -20.6% | [6] -3.15%

CC(=O)c1ccc(N=C2c3ccccc3CN2c2ccc(C(C)=O)cc2)cc1
inactive: [1] 11.8% | [2] -13.6% | [3] -6.75% | [4] -10.6% | [5] -5.25% | [6] 4.5%

CC(=O)CCC(=O)c1ccoc1
inactive: [1] 9.05% | [2] -4.2% | [3] 4.4% | [4] -10.1% | [5] -9.55% | [6] 9.25%

COc1ccc(N2C(=O)C3c4[nH]c5ccc(F)cc5c4C4CCC(C(C)(C)C)CC4C3C2=O)cc1 (stereo not drawn)
inactive: [1] -7.05% | [2] -2.3% | [3] 1.55% | [4] 7.45% | [5] -3.2% | [6] 22.1%

CN(Cc1c(O)ccc2ccccc12)Cc1c[nH]c2ccccc12
inactive: [1] 20.4% | [2] -13.8% | [3] 0.5% | [4] -46.5% | [5] 6.9% | [6] 13.4%

O=C(O)COc1ccccc1C1CCCCC1
inactive: [1] 0.15% | [2] 7.6% | [3] 6.25% | [4] -4.9% | [5] -18.6% | [6] -2.2%

S=C(S)N(Cc1ccccc1)Cc1ccccc1
inactive: [1] 33.4% | [2] -3% | [3] 27.2% | [4] -0.7% | [5] 6.6% | [6] 36.5%

Cn1c(=O)c2[nH]c(SCCN3CCOCC3)nc2n(C)c1=S
inactive: [1] -23.4% | [2] -47.2% | [3] -25.6% | [4] 14.2% | [5] -66.2% | [6] -4.95%

CC(=O)Nc1ccc(S(=O)(=O)N/N=C(\C)c2csc3ccccc23)cc1
inactive: [1] -2.7% | [2] -5.25% | [3] -19.9% | [4] -16.1% | [5] -4.05% | [6] 0.15%

CC(=O)OCC1OC(Cl)C(OC(=O)C(Cl)(Cl)Cl)C(OC(C)=O)C1OC(C)=O (stereo not drawn)
inactive: [1] 2.8% | [2] 0.2% | [3] -13.6% | [4] -0.95% | [5] -2.65% | [6] -9.45%

CC(=O)/C=C\C1CC2C=CC1C2 (stereo not drawn)
inactive: [1] -11.6% | [2] -10.2% | [3] 3.65% | [4] 17.1% | [5] -20.4% | [6] 31.6%

N#CC(F)(F)C(F)(F)C(F)(F)C(F)(F)C(F)(F)C(F)(F)C(F)(F)F
inactive: [1] 33.5% | [2] -18.8% | [3] -11.2% | [4] -21.8% | [5] -15.3% | [6] -4.6%

CC(=O)NC(N)=O
inactive: [1] 3.9% | [2] 2.2% | [3] 28.4% | [4] -30.9% | [5] -1.9% | [6] 1.6%

O=C(O)CCC(=O)NC(c1ccccc1)(c1ccccc1)c1ccccc1
inactive: [1] -17.4% | [2] -9.45% | [3] -0.15% | [4] -37.1% | [5] 3.2% | [6] 3.1%

COC1OC(CN)C(O)C(O)C1O (stereo not drawn)
inactive: [1] 0.15% | [2] 12.1% | [3] 2.35% | [4] 28.2% | [5] 5.7% | [6] 43.2%

Cn1c(=O)c(-c2ccccc2)cc2ccccc21
inactive: [1] -9.9% | [2] -12.9% | [3] -3.85% | [4] -1.95% | [5] -1.15% | [6] -16.6%

Cc1ccc(NC(=O)Nc2cccc(Cl)c2)cc1C
inactive: [1] -0.1% | [2] 5.05% | [3] -4.95% | [4] -17.2% | [5] 5.1% | [6] -16.6%

CCCCCCCCCCCCCCCCOc1ccc(S(=O)(=O)NC(C)(C)C)cc1[N+](=O)[O-]
inactive: [1] 8.7% | [2] -17.4% | [3] 7.85% | [4] -1.6% | [5] 20.6% | [6] 18.9%

Cc1cc(C)nc(Nc2nc3ccc([N+](=O)[O-])cc3[nH]2)n1
inactive: [1] 0.5% | [2] -5.3% | [3] 5.5% | [4] -7.4% | [5] -5.05% | [6] -4.85%

C=C1C2CC3CCC2C(OC(=O)c2ccccc2C(=O)O)C13 (stereo not drawn)
inactive: [1] -0.45% | [2] -11.2% | [3] 1.4% | [4] 14.8% | [5] -2.2% | [6] -19.3%

COC(=O)/C=C/c1cc(=O)n2c(nc3ccccc32)s1
inactive: [1] -11.1% | [2] -20.1% | [3] -13.2% | [4] -35.2% | [5] -41.5% | [6] -12.2%

CC(C)CN(CC(C)C)C(=S)[S-].CC(C)CN(CC(C)C)C(=S)[S-].[Zn]
inactive: [1] 54.5% | [2] 12.7% | [3] 55% | [4] 21.4% | [5] 4.65% | [6] 32.4%

O=C1C2C(C(=O)N1c1ccccc1)C1(c3cccnc3)NC(=O)C2(Cc2cccnc2)c2ccccc21 (stereo not drawn)
inactive: [1] 12.6% | [2] -5.85% | [3] 8.95% | [4] 19.7% | [5] -1.55% | [6] 13.5%

CC(=N\[O-])/C(C)=N/O.CC(=N\[O-])/C(C)=N/O.CCCc1ccncc1.[Cl-].[Cl-].[Rh+3]
inactive: [1] -9.2% | [2] -34% | [3] -29.4% | [4] 13.7% | [5] -44.6% | [6] 3.9%

O=C1c2ccccc2SC[C@@H]2CCCN12
inactive: [1] 22.9% | [2] -7.75% | [3] -3.6% | [4] 9.35% | [5] 3.35% | [6] 2.35%

CN(C)c1ccc(/C=C(\C#N)C(=O)c2ccccc2)cc1Br
inactive: [1] 0.55% | [2] -6.1% | [3] 1.85% | [4] 22.7% | [5] -15.2% | [6] 13.8%

O=c1[nH]c(=O)c2nnoc2[nH]1
inactive: [1] 12.4% | [2] 7.65% | [3] 4.55% | [4] -20.2% | [5] 7.4% | [6] -16.5%

CC(Cc1cccc2ccccc12)(C(=O)O)C(=O)O
inactive: [1] 7.15% | [2] -4.1% | [3] 11.5% | [4] -14.2% | [5] -7.5% | [6] 0.05%

COc1ccccc1/C=C(\C)C(=O)O
inactive: [1] 10.8% | [2] -15.3% | [3] -6.2% | [4] 0.05% | [5] -11.3% | [6] -16.1%

CCCCSCCOC(=O)C1C2CCC(O2)C1C(=O)O (stereo not drawn)
inactive: [1] 19.5% | [2] -3.85% | [3] 0.1% | [4] 13.4% | [5] -1.25% | [6] 13.8%

O=C1OC(=O)C2C3C=CC(CC3)C12 (stereo not drawn)
inactive: [1] -1.35% | [2] 4% | [3] -13.3% | [4] -65% | [5] -31.1% | [6] -0.1%

C/C(=N\NC(=O)CC(=O)Nc1ccccc1Cl)c1cc2cc(N=Nc3ccccc3Cl)ccc2oc1=O
inactive: [1] -17.1% | [2] 0.7% | [3] 13.9% | [4] 4.4% | [5] -4.05% | [6] -13.6%

CCC(C)(O)c1cnc(CC(C)C)c(=O)n1O (stereo not drawn)
inactive: [1] 55.5% | [2] 32.9% | [3] 43.3% | [4] 38.7% | [5] 38.4% | [6] 52.2%

CC/C(N)=N\OC(=O)c1ccccc1
inactive: [1] 14.3% | [2] -4.75% | [3] -4.45% | [4] -44.4% | [5] 2.8% | [6] -5%

O=C(CC(=O)N(C(=O)c1ccccc1)c1ccc(Cl)cc1)N/N=C\c1cc(N=Nc2ccccc2Cl)ccc1O
inactive: [1] -13.8% | [2] -10.1% | [3] 14.8% | [4] 15.2% | [5] -21.4% | [6] 9.1%

CC(=O)OC1CCC2(C)C(=CCC3C2CCC2(C)C(/C(C)=N/NC(N)=S)=CCC32)C1 (stereo not drawn)
inactive: [1] 58.8% | [2] 55.4% | [3] 67.6% | [4] 49.6% | [5] 37.7% | [6] 54.1%

CCOc1ccc(/C(Cl)=C(\C=O)c2ccc(OC)c(OC)c2)cc1OCC
inactive: [1] -0.1% | [2] -4.8% | [3] 3.25% | [4] -2.2% | [5] -3.6% | [6] 2.55%
